LRH-1 inv ag: LRH-1 (NR5A2) inverse agonists, primary screen, cell-based, luminescence, HEK293T, StAR-luciferase reporter | LRH-1 transfected, 24 h | inhibition, % at 3.6 µM | actives 0.13% (n = 360,000) | Nuclear receptor subfamily 5 group A member 2 (Homo sapiens), O00482;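 active = inhibition above the mean inhibition of all tested compounds plus 3 SD, cut at about 73% in these data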;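 also: 0% = DMSO wells and 100% = reporter-only cells lacking LRH-1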
Target sequence (O00482 whole entry, looked up): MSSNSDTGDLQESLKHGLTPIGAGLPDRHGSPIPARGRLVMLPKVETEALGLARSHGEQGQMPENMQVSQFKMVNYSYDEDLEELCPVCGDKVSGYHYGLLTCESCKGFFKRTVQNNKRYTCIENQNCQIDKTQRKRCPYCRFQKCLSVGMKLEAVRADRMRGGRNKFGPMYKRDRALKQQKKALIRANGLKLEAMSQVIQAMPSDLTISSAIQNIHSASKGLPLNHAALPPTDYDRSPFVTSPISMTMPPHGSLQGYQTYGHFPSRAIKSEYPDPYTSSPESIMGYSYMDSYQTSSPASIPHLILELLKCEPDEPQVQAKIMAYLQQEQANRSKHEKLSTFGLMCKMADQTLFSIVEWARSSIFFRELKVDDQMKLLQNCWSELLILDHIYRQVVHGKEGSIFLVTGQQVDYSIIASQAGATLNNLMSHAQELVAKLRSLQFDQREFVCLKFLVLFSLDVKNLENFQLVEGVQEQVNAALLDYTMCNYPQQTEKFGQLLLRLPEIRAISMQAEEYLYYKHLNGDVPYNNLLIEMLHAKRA
NCOA1 inh: SRC1 coactivator transcriptional activity inhibitors, primary screen, cell-based, luminescence; inhibition, % at 3.6 µM; HEK293 GAL4-SRC1 luciferase reporter; AID 588354, 2011; actives 0.12% (n = 360,000); Nuclear receptor coactivator 1 (Homo sapiens), Q15788;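 active = inhibition above the campaign mean plus 3 SD, with each screening campaign given its own cutoff, cut at about 60% in these data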;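 also: 0% = DMSO treated cells and 100% = gossypol at 36 µM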
NR2F2 inh: NR2F2 transcriptional activity inhibitors, primary screen, cell-based, luciferase reporter, HEK293T, luminescence | actives 0.7% (n = 370,000) | HEK293T NGFI-A luciferase reporter | COUP transcription factor 2 (Homo sapiens), P24468 | inhibition, % at 8.6 µM | AID 686940, 2013;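 active = inhibition above a per-plate cutoff, mean inhibition of test wells between control levels plus 3 SD, cut at about 38% in these data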;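 also: cells cotransfected with COUP-TFII expression vector driving the NGFI-A reporter; 0% = median of COUP-TF2 test wells and 100% = reporter-only cells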
Efflux pump inh: inhibitors of Candida efflux pumps in yeast, primary screen, S. cerevisiae, Nile Red, multiplex | S. cerevisiae Candida pump triplex | inhibition, % at 10 µM | actives 0.44% (n = 330,000) | AID 485275, 2010;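 active = plate passing quality check with inhibition over a set limit, or well fluorescence over plate mean plus 4 SD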;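 also: Nile Red retained in pooled yeast measured as flow cytometry median fluorescence; 0% = buffer negative control and 100% = Enniatin B positive control; higher means more Nile Red kept so more efflux inhibition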
NCOA2 inhibitor: inhibition of GAL4-SRC2 driven luciferase reporter, primary screen, SRC2 inhibitor project, cell-based, luminescence. Nuclear receptor coactivator 2 (Homo sapiens), Q15596. HEK293 GAL4-SRC2 luciferase reporter. inhibition, % at 9 µM. actives 0.17% (n = 370,000);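 active = inhibition above the mean inhibition of all tested compounds plus 3 SD, set per campaign, cut at about 52% in these data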;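 also: 0% = DMSO treated cells and 100% = cells given Gossypol at 36 µM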
NCOA3 inh: SRC3 coactivator transcriptional activity inhibitors, primary screen, cell-based, luminescence; Nuclear receptor coactivator 3 (Homo sapiens), Q9Y6Q9; HEK293 GAL4-SRC3 luciferase reporter; inhibition, % at 3.6 µM; actives 0.17% (n = 360,000); AID 588352, 2011;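 active = inhibition above a per-campaign cutoff, the mean of all compounds plus 3 SD, cut at about 60% in these data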;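 also: 0% = DMSO-treated cells and 100% = gossypol-treated cells at 36 µM; higher means less SRC3-driven luciferase light from the GAL4 reporter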
VP16 Luc counter: Gal4-VP16 luciferase reporter inhibitors, counter-screen for COUP-TFII antagonist project, cell-based, luminescence, HEK293; shares compounds with NR2F2 inh; inhibition, % at 8.5 µM; actives 25% (n = 2,500); AID 687007, 2013; in the data active = inhibition above about 13%
COUP-TFII conf: NR2F2 transcriptional activity inhibitors, confirmation, cell-based, luciferase reporter, HEK293, triplicate; shares compounds with NR2F2 inh; HEK293 NGFI-A luciferase reporter, luminescence; inhibition, % at 8.5 µM; actives 45% (n = 2,500); AID 687008, 2013;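 active = mean inhibition over three repeats above a set limit taken from the earlier primary screen, cut at about 38% in these data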;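 also: 100% = cells given the luciferase reporter alone without the COUP-TF2 vector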
* marks the source's active call; other numbers are inactive results; · = no result given. This is a sample that favours compounds with a hit; in the whole collection about 1.2% have one here.

SMILES	LRH-1 inv ag	NCOA1 inh	NR2F2 inh	Efflux pump inh	NCOA2 inhibitor	NCOA3 inh	VP16 Luc counter	COUP-TFII conf
COc1cc2cc(C(=O)N3CCc4ccccc4C3)[nH]c2cc1OC	6.0	16.4	10.7	-0.1	-14.7	-6.3	·	·
COC(=O)c1ccc(CN2CCc3ccc(NC(=O)c4ccncc4)cc3C2)cc1	9.1	-32.3	48.1*	-2.6	41.2	11.3	5.8	30.4
Cc1ccc(S(=O)(=O)NNC(=O)C(O)(c2ccccc2)c2ccccc2)cc1	-4.2	-17.8	11.1	-0.2	18.9	5.7	·	·
Cc1ccc(Cl)cc1N1CCN(C(=O)c2ccc(NC3=NC4CS(=O)(=O)CC4S3)cc2)CC1 (centres undefined)	-5.0	-12.8	0.8	0.1	1.6	5.3	·	·
Cc1cc(N2CCCC2=O)cc(C)c1S(=O)(=O)NCCOc1ccc(C(C)(C)C)cc1	-4.0	-137.1	43.6*	0.0	18.9	26.1	-0.9	18.6
CC(=O)OCCn1c(C)[n+](CCOC(C)=O)c2cc(Cl)c(Cl)cc21	-7.8	5.0	16.3	-0.6	12.5	-11.8	·	·
COc1ccc(S(=O)(=O)Nc2cc(C(C)C)c(O)cc2C)cc1	-3.7	-14.7	-4.8	-0.1	10.2	-2.6	·	·
Cc1ccc(/C=N/Nc2ccc(C(=O)O)cc2)s1	-15.7	-14.7	40.5*	0.4	40.2	15.0	-84.1	8.7
Cc1ccc(OCCN2CCN(C(=O)CCC(=O)Nc3nnc(C(C)C)s3)CC2)cc1	25.0	8.0	41.3*	0.1	17.3	20.3	-6.1	21.7
CCS(=O)(=O)Nc1cc(-c2nc3cccnc3s2)ccc1C	-100.3	-58.9	-31.1	-0.1	-20.4	-66.8	·	·
COc1cc2sc(-c3ccccc3OC)c(-c3ccc(OCCN4CCCCC4)cc3)c2cc1OC	-4.7	-0.7	-7.9	0.2	-16.1	18.7	·	·
Cc1ccc(C)c(N2CCN(C(=O)CCc3nc(-c4ccc(F)cc4)no3)CC2)c1	11.1	-8.4	-13.6	0.1	4.0	5.4	·	·
CC1=CC(=O)C(C(C)C)=C/C1=N/OS(=O)(=O)c1ccccc1	9.0	-35.3	58.1*	0.4	13.9	-15.8	9.6	12.7
O=C(Nc1nccs1)c1ccc(S(=O)(=O)NCC2CCCCC2)cc1	41.7	6.3	59.9*	0.1	6.5	28.4	8.4	41.4*
CC1=C/C(=N\NC(=S)Nc2cccnc2)CC(C)(C)C1	-18.6	-36.9	38.8*	·	3.4	-48.2	-15.9	2.6
CNc1nc(N)c([N+](=O)[O-])c(N2CCCCCC2)n1	-10.6	-54.5	6.8	-0.2	-10.8	0.1	·	·
Cc1nnc(SCC(=O)Nc2nonc2C)s1	25.0	3.5	20.3	0.0	12.0	-5.6	·	·
Clc1ccc(CN2CCN(N=Cc3ccncc3)CC2)cc1	·	·	49.7*	·	32.9	·	12.7	34.7
CCCCCC(=O)N1CC2(CC(c3cccc(NC(=O)COc4ccc(Cl)cc4)c3)=NO2)C[C@@H]1C(N)=O (some centres undefined)	-8.2	-2.6	41.9*	0.1	36.3	-4.2	-10.6	12.7
CCOC(=O)C1=C(C)N(Cc2ccccc2)C(=O)NC1c1ccccc1OS(=O)(=O)c1ccccc1[N+](=O)[O-] (centres undefined)	38.2	20.0	46.5*	0.0	11.9	14.4	1.3	33.9
CN(C)S(=O)(=O)N1CCC(Oc2cccc(C(=O)NCCC3=CCCCC3)c2)CC1	10.6	5.4	55.6*	-0.1	27.1	12.2	-8.5	16.7
O=C(NCC(c1ccco1)N1CCCC1)c1ccc(Cl)c(S(=O)(=O)N2CCc3ccccc32)c1 (centres undefined)	15.6	20.5	66.0*	0.5	25.1	29.7	7.1	50.0*
CN(C)c1ccc(-c2ccnc3c2CC(C)(C(=O)NCc2ccco2)O3)cc1 (centres undefined)	26.9	2.6	49.2*	·	14.2	-7.9	-10.2	12.5
CCOC(=O)CSc1nnc(CSc2nc(C)cc(C)n2)n1Cc1ccco1	22.9	12.1	-6.5	0.1	-8.6	-18.6	·	·
